The source made the active and inactive calls.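 The calls were made as follows, unless noted: active = visually confirmed hit in the image check and inhibition above 20%; inconclusive = visually confirmed hit but inhibition not above 20%; inactive = no visual hit in the image check.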
Legend:
[1] = inhibitors of TNFa-induced NFkB p65 translocation, primary screen, imaging, HUVEC, MLSMR starter and 10KST1 sets (AID 438;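 active = inhibition above 20% together with a positive visual image hit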;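 also: compound added about 3h40 before a 20 min TNFalpha stimulation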;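 as to inhibition: signal is the nuclear over cytoplasmic p65 intensity ratio per well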); settings: HUVEC TNFa-induced p65 nuclear translocation; cell count: measured here: nuclei count (cytotoxicity indicator), at 2.08 µM; inhibition: at 2 µM, stronger effect = higher value, 0% TNFa-plus-vehicle, 100% no-TNFa wells
[2] = inhibitors of mutant huntingtin aggregation, primary screen, imaging, exon1htt(103Q)mCFP cells, high-content imaging (AID 483;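 active = visual image review flags a hit and inhibition of aggregation exceeds 20%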;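 also: compound exposure lasted 3 days before fixation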;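 as to nuclei count: percent of the per-plate median nuclei count of sample wells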); settings: exon1htt(103Q)mCFP cell line, aggregate imaging, at 2 µM; inhibition of aggregation: stronger effect = higher value; nuclei count: measured here: cell count, toxicity
[3] = inhibitors of E-selectin induction by TNFa, primary screen, imaging, HUVEC, immunofluorescence, MLSMR starter and 10KST1 sets (AID 487); settings: HUVEC TNFalpha-induced E-selectin immunofluorescence imaging, at 2 µM; inhibition: stronger effect = higher value; nuclei count: measured here: cell number, toxicity;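 as to inhibition: signal is fraction of cell area covered by stained E-selectin grains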;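 as to nuclei count: 100% = median nuclei count of all wells on the same plate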
[4] = target: Voltage-gated potassium channel subunit beta-2 (Rattus norvegicus) (UniProt P62483); experiment: KvBeta enzyme negative modulators, primary screen, biochemical, NADPH fluorescence (AID 622;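 active = fluorescence slope higher than the sample average by over 3 SD, cut at about -0.22 in these data, passing the limit was not always enough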;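 also: slope of raw intensity against log time taken from 70 to 1610 s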); settings: recombinant KvBeta, 4-cyanobenzaldehyde reduction, at 10 µM, stronger effect = higher value
Voltage-gated potassium channel subunit beta-2 (Rattus norvegicus), sequence (P62483 whole entry, looked up): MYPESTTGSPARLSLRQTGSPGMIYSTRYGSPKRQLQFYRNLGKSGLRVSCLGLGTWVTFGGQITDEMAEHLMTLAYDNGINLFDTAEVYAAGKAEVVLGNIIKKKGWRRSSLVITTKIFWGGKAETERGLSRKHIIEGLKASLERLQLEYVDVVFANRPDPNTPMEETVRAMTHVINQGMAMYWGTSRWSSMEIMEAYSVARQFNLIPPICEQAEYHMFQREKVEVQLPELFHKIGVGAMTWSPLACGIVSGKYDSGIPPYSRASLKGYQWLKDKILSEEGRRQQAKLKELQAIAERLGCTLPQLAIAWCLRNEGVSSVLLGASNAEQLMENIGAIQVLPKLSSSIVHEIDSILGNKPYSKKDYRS

[5] = target: Voltage-gated potassium channel subunit beta-2 (Rattus norvegicus) (UniProt P62483); experiment: KvBeta positive modulators, primary screen, biochemical, NADPH fluorescence (AID 623;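 active = NADPH fluorescence slope more negative than the mean of all samples by about 3 SD, 99.7% confidence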;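 also: fluorescence intensity change per second fitted from 20 to 320 s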); settings: Recombinant KvBeta, NADPH fluorescence decrease slope, 10 min; at 10 µM; stronger effect = lower value
[6] = target: Alpha-2C adrenergic receptor (Homo sapiens) (UniProt P18825); experiment: modulators of alpha2C/GIRK thallium flux, primary screen, cell-based, HEK293 alpha2C/GIRK1/2 (AID 624;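 active = fluorescence slope after compound addition differing from the mean of all screened samples at 99.7% confidence, in either direction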;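 also: slope of fluorescence ratio to pre-addition baseline per second over 15 to 24 s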); settings: thallium flux BTC fluorescence, at 10 µM, actives lie on both sides
Alpha-2C adrenergic receptor (Homo sapiens), sequence (P18825 whole entry, looked up): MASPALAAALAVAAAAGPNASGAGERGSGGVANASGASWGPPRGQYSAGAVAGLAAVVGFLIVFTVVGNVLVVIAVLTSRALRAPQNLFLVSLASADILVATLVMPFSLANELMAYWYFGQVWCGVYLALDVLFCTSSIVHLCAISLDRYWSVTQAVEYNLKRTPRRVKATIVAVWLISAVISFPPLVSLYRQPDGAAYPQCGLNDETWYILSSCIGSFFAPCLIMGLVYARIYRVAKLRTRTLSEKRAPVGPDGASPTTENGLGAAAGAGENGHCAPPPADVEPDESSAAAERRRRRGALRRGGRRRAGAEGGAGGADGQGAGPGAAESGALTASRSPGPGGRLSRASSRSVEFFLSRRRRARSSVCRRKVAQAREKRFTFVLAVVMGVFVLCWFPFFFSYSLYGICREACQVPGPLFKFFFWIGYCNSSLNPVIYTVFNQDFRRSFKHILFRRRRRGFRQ

[7] = inhibitors of Sendai virus-induced IRF3 signaling, primary screen, TLR/RLR signaling modifier project, cell-based, Sendai virus stimulus, luciferase, 10K MLSCN set (AID 602276;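 active = inhibition at or above 50% at 10 µM; inactive = inhibition below 50%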;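 also: firefly luciferase from ISG56 promoter only with Renilla not read in this screen; 0% = Sendai virus plus DMSO and 100% = medium plus DMSO without virus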); settings: HEK293 RL24 IRF3 luciferase reporter, at 10 µM, stronger effect = higher value
[8] = inhibitors of poly I:C-induced TLR3 signaling, primary screen, cell-based, poly I:C stimulus, luciferase, 10K MLSCN set (AID 602277;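 active = inhibition of the reporter signal at or above 50%; inactive = inhibition below 50%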); settings: HEK293-TLR3 RL24 IRF3 luciferase reporter, at 10 µM, stronger effect = higher value

Structure (SMILES)	cell count [1]	inhibition [1]	inhibition of aggregation [2]	nuclei count [2]	inhibition [3]	nuclei count [3]	fluorescence slope [4]	NADPH fluorescence slope [5]	slope [6]	inhibition [7]	inhibition [8]
CCCNC(=O)NC(C(=O)OC)C12CC3CC(CC(C3)C1)C2 (stereo not drawn)	308	-6.2% (inactive)	19.6% (inactive)	76.7%	-52.3% (inactive)	123%	-0.321 (inactive)	-1.6e-05 (inactive)	0.00242 (inactive)	12.2% (inactive)	23.2% (inactive)
CC(C)CNS(=O)(=O)c1ccc(CCC(=O)N2CCOCC2)cc1	647	1.1% (inactive)	-3% (inactive)	104%	-45.6% (inactive)	104%	-0.471 (inactive)	-4.8e-05 (inactive)	0.00694 (inactive)	8.44% (inactive)	21.1% (inactive)
CC1(C)CC(=O)C2=C(C1)NC(=O)CC2c1ccc(N(CCC#N)CCC#N)cc1 (stereo not drawn)	432	5.9% (inactive)	-2.1% (inactive)	109%	21.1% (inactive)	116%	-0.376 (inactive)	6.8e-05 (inactive)	0.00771 (inactive)	1.16% (inactive)	17.9% (inactive)
Cn1c(=O)[nH]c(=O)c2[nH]c(NCCCN3CCOCC3)nc21	572	4.8% (inactive)	8% (inactive)	92.2%	-36.4% (inactive)	112%	-0.613 (inactive)	-1.9e-05 (inactive)	0.00608 (inactive)	9.97% (inactive)	14.9% (inactive)
CCOC(=O)CSc1ncnc2c1cnn2-c1ccc(C)cc1	296	2.4% (inactive)	-24.2% (inactive)	108%	-3.4% (inactive)	129%	-0.581 (inactive)	-2e-05 (inactive)	0.00447 (inactive)	22.8% (inactive)	21.8% (inactive)
Cc1cc2c(cc1C)C(=O)NC(C)(C)C2	417	-1.1% (inactive)	-12.1% (inactive)	108%	-20.1% (inactive)	120%	-0.375 (inactive)	6.6e-05 (inactive)	0.01 (inactive)	-1.09% (inactive)	0.395% (inactive)
Cc1nc2ccc(CCO)cc2s1	419	8% (inactive)	2.9% (inactive)	93.2%	-162% (inactive)	112%	-0.652 (inactive)	3.1e-05 (inactive)	0.00546 (inactive)	5.43% (inactive)	4.05% (inactive)
O=C(Nc1nc2c(s1)CCc1ccccc1-2)c1cccs1	637	-3.6% (inactive)	-9.4% (inactive)	115%	30.8% (inactive)	86.1%	-0.361 (inactive)	1.5e-05 (inactive)	0.00613 (inactive)	12.8% (inactive)	-8.29% (inactive)
CC(=O)Nc1ccc(S(=O)(=O)CCC#N)cc1	424	7.2% (inactive)	2.2% (inactive)	90.4%	-113% (inactive)	107%	-0.482 (inactive)	-3.9e-05 (inactive)	0.00638 (inactive)	11.9% (inactive)	20% (inactive)
CCOc1ccc(-c2cc(CCCC(=O)N3CCN(c4ccc(OC)cc4)CC3)no2)cc1	513	0.7% (inactive)	23.7% (inactive)	61%	-0.1% (inactive)	86%	-0.614 (inactive)	2.2e-05 (inactive)	0.00539 (inactive)	11% (inactive)	24.1% (inactive)
CCOCCCNC(=O)C1CCN(S(=O)(=O)N(CC(C)C)CC(C)C)CC1	689	-5.1% (inactive)	17.3% (inactive)	79.1%	-91.6% (inactive)	100%	-0.503 (inactive)	-5.5e-05 (inactive)	0.00467 (inactive)	16.6% (inactive)	19.9% (inactive)
O=C(c1ccc2c(c1)OCCO2)C1CCN(C(=O)c2ccc(F)cc2)CC1	326	-10% (inactive)	-12% (inactive)	110%	-77.5% (inactive)	126%	-0.514 (inactive)	-4.4e-05 (inactive)	0.00672 (inactive)	7.11% (inactive)	-2.46% (inactive)
CCOC(=O)c1c(N)sn(-c2ccccc2)c1=S	441	-9.2% (inactive)	5.4% (inactive)	114%	-55.1% (inactive)	112%	-0.37 (inactive)	-5.3e-05 (inactive)	0.00599 (inactive)	15.3% (inactive)	20% (inactive)

Source: PubChem BioAssay
